Screening results (PubChem BioAssay)
CtBP-E1A inh: CtBP/E1A binding inhibition; AlphaScreen GST-E1A/His-CtBP binding, 1536-well; stronger effect = lower value; activity change, % (no concentration beside the values); hit rate 0.49% among 340,000; AID 651724; in the data active = activity change below about -65%; inconclusive = mostly about -30% to -63%; also: % is scaled to controls: 0 for no effect and ±100 for the full control effect
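AlphaScreen with 125 nM GST-E1A and 125 nM His-CtBP (5X stocks) in Tris pH 8.0, 300 mM NaCl, BSA, Tween 20, TCEP. Compounds preincubated 2 h at 37 deg C, then glutathione donor/nickel acceptor beads added for 1 h at 37 deg C in dark.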
Six1-Eya2 inh: blocks human Six1 binding to Eya2. Q15475+O00167. AlphaScreen GST-Six1/His-Eya2 binding, biochemical; stronger effect = lower value. activity change, % (test concentration not listed). hit rate 0.56% among 360,000; in the data active = activity change below about -65%; inconclusive = mostly about -30% to -63%; also: % is scaled to controls: 0 for no effect and ±100 for the full control effect
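Compounds are tested against tagged Six1 and Eya2 proteins bridged by glutathione donor and nickel acceptor beads; after a one-hour incubation at 37 °C without light, AlphaScreen emission is recorded.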
BAZ2B inh: BAZ2B (human) inhibition; hit rate 4.4% among 360,000; AlphaScreen BAZ2B-H3K14Ac peptide displacement; Q9UIF8; Potency, µM (highest dose often 114 µM), for inactives: top-dose activity change, negative = inhibition, most hits filed as inhibitors; AID 504333; also: potency is read from the fitted curve at half-maximal effect; % is scaled to controls: 0 for no effect and ±100 for the full control effect; nearly all actives have a fitted effect of over 60% in size
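Compounds, titrated to a top concentration of 110 uM, were incubated 30 min at room temperature with preformed BAZ2B/acetyl-K14 H3 peptide complex (50 nM each). Proximity signal was measured by AlphaScreen after 20 min with beads.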
JMJD2A Tudor: inhibitors of human JMJD2A Tudor domain. AID 504339. O75164. AlphaScreen JMJD2A-Tudor / H3K4me3 peptide binding. hit rate 4.4% among 390,000. Potency, µM (top dose mostly 114 µM), without a hit: top-dose activity change, negative = inhibition, actives largely listed as inhibitors; also: potency is read from the fitted curve at half-maximal effect; % is scaled to controls: 0 for no effect and ±100 for the full control effect; nearly all actives have a fitted effect of over 50% in size
G9a block: G9a (human) methyltransferase inhibition. Q96KQ7. G9a H3K9 monomethylation, AlphaScreen, 2 h. Potency, µM (series often up to 102 µM), for inactives: at the highest dose activity, negative = inhibition, hits mostly inhibitors. hit rate 8.8% among 350,000. AID 504332; also: potency is read from the fitted curve at half-maximal effect; % is scaled to controls: 0 for no effect and ±100 for the full control effect; nearly all actives have a fitted effect of over 75% in size
Target sequence (Q96KQ7 913-1193 limits assumed): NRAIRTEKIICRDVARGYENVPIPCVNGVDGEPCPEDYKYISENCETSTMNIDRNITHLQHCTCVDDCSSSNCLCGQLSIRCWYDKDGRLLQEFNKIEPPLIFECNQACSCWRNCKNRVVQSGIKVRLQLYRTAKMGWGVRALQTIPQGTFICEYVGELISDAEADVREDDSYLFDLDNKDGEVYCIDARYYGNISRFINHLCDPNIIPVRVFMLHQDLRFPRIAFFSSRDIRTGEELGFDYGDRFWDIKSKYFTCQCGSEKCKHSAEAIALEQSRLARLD
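Step 1: enzyme (final 20 nM) with compound, 15 min RT. Step 2: substrate peptide 500 nM and SAM 20 uM, 2 h RT. Step 3: anti-H3K9me1 antibody and AlphaScreen beads, 10 min, then plate read.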
HP1b chromo inh: inhibitors of HP1-beta chromodomain binding to methylated histone tails; P83916; AlphaScreen HP1-beta / biotin-H3K9me3 peptide binding; Potency, µM (titrated, usually from 114 µM), for the others: at the highest dose activity change, negative = inhibition, actives largely listed as inhibitors; hit rate 0.56% among 390,000; also: potency is read from the fitted curve at half-maximal effect; nearly all actives have a fitted effect of over 70% in size
Target sequence (P83916 whole entry, looked up): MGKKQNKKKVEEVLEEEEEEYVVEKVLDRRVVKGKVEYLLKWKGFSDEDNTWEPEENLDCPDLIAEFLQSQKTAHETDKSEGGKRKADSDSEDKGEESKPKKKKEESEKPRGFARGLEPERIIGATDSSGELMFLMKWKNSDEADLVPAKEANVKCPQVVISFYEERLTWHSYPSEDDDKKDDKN
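HP1-beta protein (50 nM final) preincubated 30 min at room temperature with biotinylated H3(1-18)K9me3 peptide (50 nM) in PBS pH 7.4, 0.01% Tween-20, then compound added for 30 min. AlphaScreen streptavidin donor/nickel chelate acceptor beads (10 ug/mL final), 30 min dark, luminescence read.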
An asterisk follows results filed as active; ? = inconclusive; . = no result given; [ ] = remark or other dose. Compounds with a hit are over-represented: about 10% of the library has one in this group of screens. Unless noted, calls follow the shape of the dose curve; as a rule, active = well fitted inhibition curve with a large enough effect; inconclusive = small, poorly fitted or top-dose-only effect; inactive = no such curve, though single readings can be large or run the other way.

SMILES | CtBP-E1A inh | Six1-Eya2 inh | BAZ2B inh | JMJD2A Tudor | G9a block | HP1b chromo inh
CCc1cccc(NC(=O)CNC(=O)N2CC(=O)Nc3ccccc32)c1 | 1.5 | 6.2 | -15.0% | -22.1% | 7.9%[59 µM] | 19.9%
NC(=O)c1ccc(Oc2cccc3cccnc23)c([N+](=O)[O-])c1 | -23.4 | ? | -14.2% | -13.3% | 23.5% | 21.2%
CC(Sc1nnc(-c2cccnc2)n1N)C(=O)Nc1ccc2c(c1)OCCO2 (stereo unspecified) | 0.0 | 13.5 | -20.9% | -21.4% | 56.2µM* | 20.8%
CCCC(=O)Nc1sc(Cc2ccccc2)c(C)c1C(N)=O | -8.1 | -8.6 | -25.5% | -22.5% | 3.55µM* | ?
CCOc1ccc2c(c1)[N+](C)(C)C(C)(C)C=C2C | -18.6 | 2.2 | -15.7% | 17.8µM* | ? | 3.2%
NNc1ncnc2scc(-c3ccc(Cl)cc3)c12 | 10.7 | -17.4 | 70.8µM* | -35.6% | 1.8% | -1.6%
O=C1c2ccccc2C(=O)N1c1cnc2ccccc2c1 | . | . | . | -9.5% | . | .
CS(=O)(=O)Nc1ccc2c(c1)ncn2CCc1ccccc1 | -3.0 | -0.7 | 0.2% | -10.7% | 24.3%[2.33 µM] | 32.3%
Cc1ccc(/C=N/NC(=O)c2c(-c3ccccc3)noc2C)c(O)c1 | . | . | -23.8% | . | 32.3% | .
Cc1ccc(C)c(N=Nc2nc3ccccc3n2C)c1 | 11.0 | ? | 8.91µM* | 25.1µM* | 29.8%[0.501 µM] | 15.8µM*
CCCn1nnc(NC(=S)NC(=O)CC)n1 | 2.2 | 2.5 | -32.9% | 2.82µM* | 8.91µM* | ?
CCSc1nc2c(c(=O)[nH]c(=O)n2C)n1CC(O)COc1ccc(Cl)cc1 (stereo unspecified) | . | . | 0.4% | -15.7% | 1.2%[59 µM] | 38.2%
Cc1ccc(S(=O)(=O)NCc2ccccc2NS(=O)(=O)c2ccc(C)cc2)cc1 | -9.4 | -17.4 | . | . | . | .
CC1C=CC=CC=CC=CC=CC=CC=CC(OC2OC(C)C(O)C(N)C2O)CC2OC(O)(CC(O)CC(O)C(O)CCC(O)CC(O)CC(=O)OC(C)C(C)C1O)CC(O)C2C(=O)O (stereo unspecified) | 0.0 | -75.0* | . | 11.2µM* | . | 12.8%
COc1ccc(/C=C/C(=O)NCC(=O)N2CCC(N(C)CCN3CCOCC3)CC2)cc1OC | 10.6 | 6.9 | 50.1µM* | ? | 7.94µM* | ?
COc1ccc(/C=N/c2c(-c3ccco3)nc3ccccn23)cc1OC | ? | -17.0 | ? | -33.8% | 70.8µM* | -6.3%
Cc1ccc2nc(NC(=O)C3CCN(S(=O)(=O)c4cccc5nsnc45)CC3)sc2c1 | -4.1 | -2.8 | ? | -33.3% | 1.2%[59 µM] | 12.5%
Cc1cc(Br)ccc1OCCCCNCCO | 4.0 | 4.5 | ? | 3.16µM* | . | ?
CC1CN(S(=O)(=O)c2ccc(C(=O)Nc3nnc(-c4ccco4)o3)cc2)CC(C)O1 (stereo unspecified) | 0.8 | -10.2 | ? | -25.9% | ? | 50.8%
Cc1cc(CN2CCN(c3cccc(C)c3C)CC2)cs1 | . | . | -0.4% | -14.7% | -2.0%[59 µM] | 77.0%
C=CCNCCCCOc1ccc(Br)cc1C | 2.2 | 16.3 | 79.4µM* | 2.51µM* | 2.51µM* | ?
COc1ccc2nc(NC(=O)C3CCN(S(=O)(=O)c4cccs4)CC3)sc2c1 | -25.8 | -15.5 | -3.8% | 100µM* | 3.0%[59 µM] | 16.8%
Cc1ccnc(NC(c2ccsc2)c2ccc3ccc(C)nc3c2O)c1 (stereo unspecified) | -3.6 | -17.9 | ? | ? | -151.7%[59 µM] | ?
COc1ccccc1CNC(=O)CCn1c(=O)c2ccccc2n(CC(=O)Nc2ccc(C)cc2C)c1=O | . | . | -28.9% | -9.6% | 9.0%[59 µM] | 22.1%
NC(=O)C1CCN(Cc2cccc(OCc3ccccc3)c2)CC1 | 1.2 | -13.1 | ? | 2.51µM* | . | ?
SMILES | CtBP-E1A inh | Six1-Eya2 inh | BAZ2B inh | JMJD2A Tudor | G9a block | HP1b chromo inh
O=S1(=O)CC(O)C(N=Nc2c(O)n(Cc3ccccc3)c3ccccc23)C1 (stereo unspecified) | -0.5 | -2.9 | ? | -28.7%[11.4 µM] | 39.8µM* | ?
CCSC1(SCC)N=C(N)C2(C#N)C(c3ccc(F)cc3)C12C#N (stereo unspecified) | 0.0 | 4.3 | -22.9% | -6.5% | 39.8µM* | 44.0%
CC(=O)N1CCC(=NNS(=O)(=O)c2ccc(C)c([N+](=O)[O-])c2)CC1 | 3.1 | -1.3 | 7.2% | -13.1% | 11.2µM* | 30.8%
CC(=NC(C)C)C1=C(O)C(C)OC1=O (stereo unspecified) | -3.8 | -6.6 | 0.2% | -4.1% | 4.5%[59 µM] | 26.9%
COc1cccc(C(=O)C2CCCN(C/C=C/c3ccccc3OC)C2)c1 (stereo unspecified) | -9.2 | -7.0 | -33.2% | ? | -42.6% | 15.0%
COc1ccc(Cl)cc1NC(=O)CN(C)C(=O)Cc1ccsc1 | 1.2 | 4.3 | -4.4% | -9.7% | 28.2µM* | 39.9%
O=C(O)Cc1ccc(C(=O)c2ccccc2)s1 | 5.3 | 5.2 | -1.3% | -26.1% | 17.8µM* | 18.7%
Cc1ccccc1C(=O)OCc1cc(=O)n2nc(C3CC3)sc2n1 | . | . | -1.8% | -15.7% | 3.8%[59 µM] | -8.6%
Cc1ccc(NC(=O)CSc2nnc(C3CC3)n2CC2CCCO2)c(C)c1 (stereo unspecified) | 4.3 | 3.0 | -2.1% | 4.9% | 4.2% | 34.8%
CC(C)CC(=O)N1CCN(Cc2ccc(Br)cc2)CC1 | 12.6 | 13.2 | -32.2% | 20µM* | 31.6µM* | ?
Cc1ccc(Nc2nc(-c3sc(NC(=O)c4cccc(Cl)c4)nc3C)cs2)cc1 | . | . | ? | . | 25.1µM* | .
Cc1ccnc(NC(c2cc(C)ccc2O)c2ccc3cccnc3c2O)c1 (stereo unspecified) | . | . | 22.4µM* | 28.2µM* | 10µM* | 7.0%
CCOc1ccc(N2C(=O)C3ON(C)C(c4ccc([N+](=O)[O-])cc4)C3C2=O)cc1 (stereo unspecified) | . | 0.6 | 3.1% | -2.4% | -12.0%[59 µM] | 41.9%
CC(C)c1cc(C(=O)NCc2ccc(F)cc2)no1 | . | . | -2.0% | 12.3% | -0.3%[59 µM] | 42.0%
O=C(COC(=O)c1cccc(S(=O)(=O)N2CCN(c3ccccc3)CC2)c1)NCc1ccco1 | 1.3 | -15.0 | 44.7µM* | 22.4µM* | 44.7µM* | -54.2%
Cc1ccccc1N(C(=O)c1ccccn1)C(C(=O)NCc1ccccc1)c1cccnc1 (stereo unspecified) | 6.9 | 6.0 | 3.6% | -5.3% | 1.9% | 3.8%
O=C(O)Cc1ccc(-n2cccc2)cc1 | -0.3 | ? | 8.91µM* | 39.8µM* | 20µM* | 25.1µM*
COc1ccc(-c2cccc(-c3nc4ccc(Cl)cn4c3NC3CCCCC3)c2)cc1 | 4.7 | -0.4 | . | -34.3% | . | 17.9%
CC(=O)c1cccc(Nc2nc(=O)c3cccnc3s2)c1 | 0.7 | -14.1 | -5.2% | -9.0% | 50.1µM* | 26.2%
OCC[C@@H]1C[C@@H](O)[C@H](O)[C@@]2(CCc3ccccc3O2)O1 | 7.2 | 4.0 | -5.8% | -11.4% | 22.1% | 36.1%
Cc1ccc(O)c(NC2=C(Cl)C(=O)N(Cc3ccccc3)C2=O)c1 | -10.5 | -14.9 | 44.7µM* | 3.98µM* | 6.31µM* | 15.8µM*
